Results: PubChem BioAssay (EPA / NIEHS)
Active and inactive are the calls of the source. The calls were made as follows: active = hit-call score of the fitted dose curve at least 0.9, where 1 is the maximum; inactive = score below 0.9.

Experiments:
[1] = ATG_GLI_CIS: Attagene CIS-FACTORIAL HepG2 Assay for human Zinc Finger Protein GLI1 (AID 2282945); settings: HepG2, Attagene cis-factorial reporter mRNA, GLI element; actives raise or lower the signal
How it was run: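 Bidirectional curve fits relative to DMSO, using reporter mRNA levels from RT-PCR plus capillary electrophoresis. Cells were HepG2 transiently carrying cis-regulated reporter constructs, harvested 24 h after dosing.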

[2] = ATG_ISRE_CIS: Attagene CIS-FACTORIAL HepG2 Assay for human Interferon Regulatory Factor 1 (IRF1) binding to an Interferon-Stimulated Response Element (ISRE) (AID 2282948); settings: HepG2 ISRE cis-reporter (Attagene), mRNA transcription readout; actives raise or lower the signal
How it was run: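 Signal reflects induction or loss of ISRE-linked reporter mRNA in transiently transfected HepG2 cells after a 24 h treatment, detected by fluorescent RT-PCR fragments on capillary electrophoresis and normalised to DMSO.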

[3] = ATG_M_32_CIS: Attagene CIS-FACTORIAL HepG2 Assay for M32 Transcription Factor (Internal Marker) (AID 2282949); settings: HepG2 Attagene cis-factorial M32 reporter, mRNA; actives raise or lower the signal;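 also: background control marker of the multiplexed CIS panel rather than a real target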
How it was run: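 Using DMSO as baseline, bidirectional curve fits were applied to reporter mRNA signals. These came from transiently transfected HepG2 cells exposed for 24 h, with RNA analysed by RT-PCR, FAM primer extension, HpaI digestion and CE.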

[4] = ATG_M_06_CIS: Attagene CIS-FACTORIAL HepG2 Assay for M06 Transcription Factor (Internal Marker) (AID 2282950); settings: HepG2 Attagene CIS-FACTORIAL M06 internal marker reporter; actives raise or lower the signal
How it was run: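 Cells (HepG2, transiently carrying cis-driven reporter units) receive chemical for 24 h before RNA isolation. Reporter cDNA is PCR-amplified, FAM-labelled by primer extension, HpaI-digested and sized on a capillary analyser.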

[5] = molecular target: Hypoxia-inducible factor 1-alpha (Homo sapiens) (UniProt Q16665); experiment: ATG_HIF1a_CIS: Attagene CIS-FACTORIAL HepG2 Assay for human Hypoxia Inducible Factor 1 (HIF1A) (AID 2282951); settings: HepG2 Attagene cis-factorial HIF1a reporter transcription; actives raise or lower the signal
How it was run: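 Measures endogenous transcription-factor activity through cis-regulated reporter mRNA in HepG2. Cells dosed 24 h; transcripts quantified by RT-PCR with 6-FAM-labelled products separated by capillary electrophoresis; DMSO serves as negative control.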

[6] = molecular target: Hepatocyte nuclear factor 6 (Homo sapiens) (UniProt Q9UBC0); experiment: ATG_HNF6_CIS: Attagene CIS-FACTORIAL HepG2 Assay for human Hepatocyte Nuclear Factor 6 (HNF6) (AID 2282952); settings: HepG2 Attagene cis-factorial HNF6 reporter transcription; actives raise or lower the signal
How it was run: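 Using cis-element reporters in HepG2 liver cells, the assay tracks endogenous factor-driven transcription 24 h post-dosing. Signal comes from 6-FAM-labelled, HpaI-digested RT-PCR fragments, with gain or loss scored against DMSO.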

[7] = molecular target: Heat shock factor protein 1 (Homo sapiens) (UniProt Q00613); experiment: ATG_HSE_CIS: Attagene CIS-FACTORIAL HepG2 Assay for human Heat Shock Transcription Factor 1 (HSE) (AID 2282953); settings: HepG2 HSE cis-reporter, Attagene RNA transcription; actives raise or lower the signal
How it was run: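 Liver-derived HepG2 cells carry transiently introduced multiple reporter units governed by cis promoters. Reporter RNA measured 24 h post-dose through reverse transcription, PCR amplification, fluorescent labelling and capillary electrophoresis, normalised to DMSO.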

[8] = ATG_MRE_CIS: Attagene CIS-FACTORIAL HepG2 Assay for human Metal Responsive Element (MRE) (AID 2282954); settings: HepG2 MRE cis-reporter transcription, Attagene multiplex; actives raise or lower the signal
How it was run: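 Multiplexed cis-reporter assay in human HepG2 liver cells, 24 h incubation with test chemical. Reporter transcripts measured by RT-PCR and capillary electrophoresis; values from bidirectional curve fitting versus DMSO.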

[9] = ATG_PBREM_CIS: Attagene CIS-FACTORIAL HepG2 Assay for human Phenobarbital-responsive Enhancer Module (PBREM) (AID 2282955); settings: HepG2 PBREM cis-reporter, Attagene multiplexed transcription; actives raise or lower the signal
How it was run: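 Fluorescence of labelled reporter cDNA fragments, resolved by capillary electrophoresis, gives mRNA induction in transfected HepG2 cells treated for 24 h; DMSO serves as negative control and baseline.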

[10] = ATG_GRE_CIS: Attagene CIS-FACTORIAL HepG2 Assay for human Glucocorticoid Response Elements (GRE) (AID 2282947); settings: HepG2 GRE cis-reporter, Attagene multiplex mRNA; actives raise or lower the signal
How it was run: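 Multiplexed cis-reporter mRNA induction, HepG2, 24 h post-dose. RT-PCR, FAM-labelled, HpaI-digested amplicons by CE. Bidirectional fit vs DMSO.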

Measured: AC50

Hepatocyte nuclear factor 6 (Homo sapiens), sequence (Q9UBC0 whole entry, looked up, the tested form may be a part): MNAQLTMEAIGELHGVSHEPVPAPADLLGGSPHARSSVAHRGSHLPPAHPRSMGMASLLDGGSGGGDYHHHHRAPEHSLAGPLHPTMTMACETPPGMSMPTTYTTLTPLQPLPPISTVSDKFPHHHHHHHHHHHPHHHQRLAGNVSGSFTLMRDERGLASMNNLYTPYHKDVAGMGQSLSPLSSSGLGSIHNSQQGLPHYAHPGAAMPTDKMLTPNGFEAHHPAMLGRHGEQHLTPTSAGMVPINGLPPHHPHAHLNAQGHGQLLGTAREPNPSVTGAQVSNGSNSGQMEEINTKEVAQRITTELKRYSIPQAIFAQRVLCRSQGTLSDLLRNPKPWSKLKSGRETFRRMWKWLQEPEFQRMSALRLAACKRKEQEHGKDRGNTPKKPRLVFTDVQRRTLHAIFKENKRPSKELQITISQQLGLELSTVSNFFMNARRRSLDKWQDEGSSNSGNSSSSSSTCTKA
Hypoxia-inducible factor 1-alpha (Homo sapiens), sequence (Q16665 whole entry, looked up): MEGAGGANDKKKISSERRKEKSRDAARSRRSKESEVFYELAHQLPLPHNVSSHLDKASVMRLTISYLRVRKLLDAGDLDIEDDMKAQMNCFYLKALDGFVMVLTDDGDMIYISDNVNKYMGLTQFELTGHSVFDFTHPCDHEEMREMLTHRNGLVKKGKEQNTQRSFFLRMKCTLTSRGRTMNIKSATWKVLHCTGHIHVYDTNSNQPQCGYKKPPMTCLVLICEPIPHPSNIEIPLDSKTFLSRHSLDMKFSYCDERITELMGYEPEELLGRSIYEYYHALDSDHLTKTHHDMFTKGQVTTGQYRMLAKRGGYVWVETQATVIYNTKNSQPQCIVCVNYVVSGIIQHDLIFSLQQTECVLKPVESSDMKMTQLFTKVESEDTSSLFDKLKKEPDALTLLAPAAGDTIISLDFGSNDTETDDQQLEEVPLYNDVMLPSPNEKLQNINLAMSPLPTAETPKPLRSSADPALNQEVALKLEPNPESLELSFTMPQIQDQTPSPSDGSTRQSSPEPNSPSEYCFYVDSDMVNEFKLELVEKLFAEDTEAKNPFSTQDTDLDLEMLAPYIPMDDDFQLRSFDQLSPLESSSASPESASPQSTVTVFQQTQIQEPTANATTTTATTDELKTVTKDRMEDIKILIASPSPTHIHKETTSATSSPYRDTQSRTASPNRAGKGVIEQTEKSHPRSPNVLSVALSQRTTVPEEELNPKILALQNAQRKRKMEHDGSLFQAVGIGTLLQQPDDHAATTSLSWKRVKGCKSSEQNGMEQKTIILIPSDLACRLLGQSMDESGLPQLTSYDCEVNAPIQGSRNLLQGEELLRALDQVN
Heat shock factor protein 1 (Homo sapiens), sequence (Q00613 whole entry, looked up): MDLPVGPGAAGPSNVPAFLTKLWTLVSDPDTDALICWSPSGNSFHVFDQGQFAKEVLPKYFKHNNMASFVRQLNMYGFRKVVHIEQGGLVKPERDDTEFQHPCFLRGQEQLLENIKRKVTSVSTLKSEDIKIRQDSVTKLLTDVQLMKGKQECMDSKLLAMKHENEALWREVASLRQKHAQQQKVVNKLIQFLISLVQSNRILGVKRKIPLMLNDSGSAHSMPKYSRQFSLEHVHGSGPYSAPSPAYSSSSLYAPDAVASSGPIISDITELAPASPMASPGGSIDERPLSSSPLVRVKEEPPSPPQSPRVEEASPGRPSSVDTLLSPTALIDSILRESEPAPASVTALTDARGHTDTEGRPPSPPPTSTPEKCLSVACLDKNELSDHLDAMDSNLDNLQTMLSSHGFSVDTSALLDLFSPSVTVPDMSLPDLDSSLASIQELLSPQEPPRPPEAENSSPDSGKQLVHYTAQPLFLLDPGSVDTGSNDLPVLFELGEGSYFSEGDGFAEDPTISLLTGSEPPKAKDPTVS

O=C(O)Cc1ccccc1Nc1c(Cl)cccc1Cl
not listed: [10]
inactive: all other assays above

CC(=O)Oc1ccccc1C(=O)O
inactive: [1] | [2] | [3] | [4]

CC(CO)OC(C)CO (stereo not drawn) (tested in a mixture with another compound)
active: [5] 4.72 µM
not listed: [8] | [9] | [10]
inactive: all other assays above

Clc1cc(Cl)c(Cl)cc1Cl
not listed: [8] | [9] | [10]
inactive: all other assays above

Cc1ccc(C)c(O)c1C
not listed: [10]
inactive: all other assays above

NC(=O)Cn1c(=O)cc(CCN2CCN(c3nccc4sccc34)CC2)c2ccc(F)cc21
active: [5] 61.4 µM
not listed: [6] | [8] | [9]
inactive: all other assays above

CN1CCN(Cc2cc(-c3ccc4[nH]c(=O)oc4c3)co2)[C@@H](c2ccc(F)cc2)C1
active: [2] 18 µM | [5] 6.55 µM | [8] 48.6 µM
not listed: [6] | [7]
inactive: all other assays above

CCCCOC(=O)CCCCCCCCC(=O)OCCCC
inactive: all assays above

CCCCCCCCCCO
active: [8] 160 µM
not listed: [9] | [10]
inactive: all other assays above

Cc1nc(C)nc(N2C[C@@H](C)N(c3ccnc([C@@H](C)O)n3)[C@@H](C)C2)n1
not listed: [8] | [9] | [10]
inactive: all other assays above

CCCCCCCCCCCCCCCC
inactive: [10] | [2] | [3] | [4] | [5] | [7]

CN[C@H]1CC[C@@H](c2ccc(Cl)c(Cl)c2)c2ccc(S(N)(=O)=O)cc21
not listed: [8] | [10]
inactive: all other assays above

CC(C)(C)c1cc(O)c(C(C)(C)C)cc1O
inactive: [10] | [4] | [5]
active: [2] 114 µM | [3] 40.6 µM | [7] 64.3 µM | [9] 61.6 µM

Cc1cc(=O)[nH]c(=S)[nH]1
not listed: [1]
inactive: all other assays above

COc1ccc(C)cc1N
not listed: [1] | [6] | [8]
inactive: all other assays above

C1CCC(SSC2CCCCC2)CC1
not listed: [1] | [8]
inactive: all other assays above

CC=Cc1ccc(O)c(OC)c1
not listed: [8] | [10]
inactive: all other assays above

Cc1oc(-c2ccccc2)nc1CCOc1cccc2c1ccn2CCC(=O)O
not listed: [1] | [6]
inactive: all other assays above

O=C(N[C@@H](Cc1ccccc1)[C@@H](O)C(=O)N1C[C@@H](O)[C@@H](O)C1)c1cc2cc(Cl)ccc2[nH]1
active: [8] 100 µM
not listed: [6] | [9] | [10]
inactive: all other assays above

O=C(OCCCCCOC(=O)c1ccccc1)c1ccccc1
active: [5] 26.3 µM
not listed: [1] | [6]
inactive: all other assays above

COc1cc(/C=C/C(=O)CC(=O)/C=C/c2ccc(O)c(OC)c2)ccc1O
inactive: [3] | [4] | [5] | [9]
active: [1] 53.9 µM | [2] 33.4 µM | [8] 52.6 µM

COCCOC[C@H](CC1(C(=O)NC2CCC(C(=O)O)CC2)CCCC1)C(=O)Oc1ccc2c(c1)CCC2 (stereo partly drawn)
not listed: [1]
inactive: all other assays above
